Assay results published in paper PMC4336329 (PLoS ONE, 2015).
Screen size: about 310,000 compounds; about 14,000 (4.5%) showed an effect of 50% or more. Effects have a minus sign here. The entries come from a sample that favours strong results as a whole.

biological target: human ether-à-go-go-related gene (hERG) potassium channel (human, UniProt Q12809); experiment: primary screen, population patch clamp on CHO cells stably expressing hERG; higher = less effect of the substance
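Further: peak tail current of the secondary pulse compared with the same well before compound.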

Sequence of human ether-à-go-go-related gene (hERG) potassium channel (Q12809 whole entry, looked up): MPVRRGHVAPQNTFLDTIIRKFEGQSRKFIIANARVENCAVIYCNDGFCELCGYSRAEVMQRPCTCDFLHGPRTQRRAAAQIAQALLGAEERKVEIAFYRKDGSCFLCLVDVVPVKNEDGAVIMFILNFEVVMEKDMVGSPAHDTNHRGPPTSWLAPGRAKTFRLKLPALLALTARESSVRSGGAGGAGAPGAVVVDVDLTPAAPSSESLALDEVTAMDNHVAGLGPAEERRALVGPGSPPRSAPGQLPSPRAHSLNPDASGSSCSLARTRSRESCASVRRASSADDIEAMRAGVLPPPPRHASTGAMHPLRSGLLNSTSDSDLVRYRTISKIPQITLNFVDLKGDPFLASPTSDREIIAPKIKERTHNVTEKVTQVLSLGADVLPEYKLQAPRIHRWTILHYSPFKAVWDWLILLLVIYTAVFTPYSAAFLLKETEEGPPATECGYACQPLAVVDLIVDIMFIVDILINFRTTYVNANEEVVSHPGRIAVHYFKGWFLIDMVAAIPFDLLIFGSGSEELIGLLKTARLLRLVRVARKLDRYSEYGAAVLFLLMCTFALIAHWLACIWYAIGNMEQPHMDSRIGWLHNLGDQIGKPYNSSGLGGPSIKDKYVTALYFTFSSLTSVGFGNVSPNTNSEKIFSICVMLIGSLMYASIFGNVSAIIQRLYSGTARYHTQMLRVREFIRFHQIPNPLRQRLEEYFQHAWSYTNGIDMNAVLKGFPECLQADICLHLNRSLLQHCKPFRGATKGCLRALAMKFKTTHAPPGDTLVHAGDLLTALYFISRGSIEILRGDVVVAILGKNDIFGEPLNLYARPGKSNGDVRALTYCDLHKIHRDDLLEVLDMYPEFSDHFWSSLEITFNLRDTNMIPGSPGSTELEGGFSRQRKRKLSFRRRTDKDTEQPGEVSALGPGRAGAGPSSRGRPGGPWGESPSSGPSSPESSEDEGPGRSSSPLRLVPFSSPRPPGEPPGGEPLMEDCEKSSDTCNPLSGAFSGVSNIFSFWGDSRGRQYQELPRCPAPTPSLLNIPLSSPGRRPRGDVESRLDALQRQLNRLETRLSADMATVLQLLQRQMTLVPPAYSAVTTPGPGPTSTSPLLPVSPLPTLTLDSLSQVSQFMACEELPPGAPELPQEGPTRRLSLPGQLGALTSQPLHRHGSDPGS

Row | Compound | hERG current change (%, negative = inhibition) at 10uM
1 | CN(C)CCCNc1nc(-c2ccc(Cl)cc2)nc2ccccc12 | -35.5%
2 | COC(=O)c1cccc(NC(=O)c2cnn(C)c2)c1 | 15.9%
3 | CCN1CCCC1CN(Cc1cc2ccc(C)cc2[nH]c1=O)C(=S)Nc1ccccc1C(=O)OC (centres unmarked) | -85.2%
4 | CCOC(=O)N1CCN(C2CC(=O)N(c3ccc(C)cc3)C2=O)CC1 (centres unmarked) | 1.62%
5 | O=C(c1cccnc1)c1ncc(C(F)(F)F)cc1Cl | -3.33%
6 | COc1ccc(Cn2c(C)nc([N+](=O)[O-])c2SCC(=O)O)cc1[N+](=O)[O-] | 16.5%
7 | O=c1[nH]c(=S)n(Cc2ccc(F)cc2)c(O)c1C=NCC1CCCO1 (centres unmarked) | -61.9%
8 | CCOC(=O)C1CCN(C(=O)c2ccc3c(c2)S(=O)(=O)c2ccccc2C3=O)CC1 | -76.6%
9 | CCNC(=S)NNC(=O)Cn1c(=O)c2c(ncn2CCOC)n(Cc2ccccc2)c1=O | 15.3%
10 | CCC(C)NC(=O)c1cn(CCOC)c(=O)c2c1c1ccccc1n2C (centres unmarked) | 20.4%
11 | CC(=O)c1nn(-c2cccc(Br)c2)cc1C(=O)c1ccc(Br)cc1 | 12.7%
12 | O=C(c1csc2c1CCCC2)N1CCN(c2ncccn2)CC1 | -25.1%
13 | C/C(CC(=O)Nc1ccc(Cl)c(C(F)(F)F)c1)=N\NC(=O)c1cnccn1 | -25.8%
14 | Cc1ccc2oc(=O)c3cc(C(=O)N4CCN(C(=O)c5ccco5)CC4)sc3c2c1 | -21.5%
15 | COc1ccc(NCc2ccc3c(c2)OCO3)cc1Cl | -4.31%
16 | CCOc1cccc2sc(N(CCCN(C)C)C(=O)Cc3ccccc3)nc12.Cl | -80.2%
17 | Cc1ccc(C)c(N=Cc2c(O)c3ccccc3oc2=O)c1 | 16.3%
18 | O=C(Oc1coc(CSc2ncccn2)cc1=O)c1cccc([N+](=O)[O-])c1 | -81.3%
19 | Cn1cccc1C(=O)N/N=C/c1c(Cl)cccc1Cl | 3.26%
20 | COc1ccccc1-c1nnc(SCC(=O)NC2CCS(=O)(=O)C2)n1CCc1ccccc1 (centres unmarked) | 8.05%

Row | Compound | hERG current change (%, negative = inhibition) at 10uM
21 | O=C(CN1C(=O)CSc2ccc(S(=O)(=O)N3CCOCC3)cc21)NCCCN1CCCCC1 | 18%
22 | COc1ccccc1C(=O)NCC(c1ccco1)N1CCc2ccccc21 (centres unmarked) | -6.41%
23 | CCc1c(C)sc(NC(=O)CN2CCN(C(=O)c3ccco3)CC2)c1C(=O)OC | -39.7%
24 | Cc1ccc(-c2ccc(=O)n(CCC(=O)N3CCC4(CC3)OCCO4)n2)cc1 | -64.5%
25 | O=S(=O)(c1ccc(Oc2ccc(Cl)cc2)c(S(=O)(=O)N2CCCCC2)c1)N1CCCCC1 | -10.1%
26 | COc1ccc(CN2CCN(c3cccc(C)c3C)CC2)cc1OC | -72%
27 | O=C(NC1CCCCC1)C1CCN(C(=O)c2ccc(Cl)cc2)CC1 | -6.16%
28 | O=C(CCN1C(=O)c2ccccc2C1=O)N1CCC(c2ccccc2)C1 (centres unmarked) | -43%
29 | CCOC(=O)C1CCN(Cc2nc(-c3ccc(OC)c(OC)c3)no2)CC1 | 2.83%
30 | Cc1ccc(NC(=O)C2(N3CCC3=O)CCCCC2)cc1 | 6.92%
31 | C#Cc1cccc(C(=O)N2CCCC(C(=O)c3ccc(OC)cc3C)C2)c1 (centres unmarked) | -6.8%
32 | CC(C)c1ccc(/C=N/N2CCCCC2)cc1.O=C(O)C(=O)O | -84.3%
33 | O=C(NCCc1c[nH]c2ccccc12)/C(=C\c1ccco1)NC(=O)c1ccco1 | -21.3%
34 | COc1ccc(CCNC(=O)/C=C/c2ccco2)cc1OC | 0.593%
35 | C=CCn1cnc2c(c1=O)c1nc3ccccc3nc1n2/N=C/c1cc(OC)c(OC)c(OC)c1 | -22.1%
36 | Cc1cccn2cc(CNc3ccccc3)nc12 | -4.15%
37 | Cc1cccc(C2N(c3ccc(F)cc3)C(=O)C3CCCN32)c1 (centres unmarked) | -12.3%
38 | Cc1ccc(-c2nnc(SCC(=O)Nc3ccccc3F)o2)cc1 | 6.53%
39 | COc1cccc(NC(=O)N2CCCC2C(=O)Nc2ccc3c(c2)OCO3)c1 (centres unmarked) | 15.8%
40 | Cc1ccc(C(=O)CSc2ccccc2C(=O)O)cc1 | 16.9%

Row | Compound | hERG current change (%, negative = inhibition) at 10uM
41 | CSc1ccc(CN2CCN(C(=O)Cc3ccccc3)CC2)cc1 | -12.1%
42 | COc1ccc([C@H]2CC(=O)C=C(c3ccc(OC(F)(F)F)cc3)C2)cc1 | 5.59%
43 | O=C(c1nnc(Cc2ccc(Cl)cc2)o1)N1CCOCC1 | 10.7%
44 | CCCCCCSc1ccc([C@H]2N[C@@](Cc3ccccc3)(C(=O)OC)[C@H]3C(=O)N(C)C(=O)[C@@H]23)cc1OC.O=C(O)C(F)(F)F | 5.93%
45 | CCOc1ccc(C(=O)CCC(=O)N(CC)CC(=O)Nc2c(F)cccc2F)cc1 | -25.6%
46 | COc1ccccc1-n1c(CCC(=O)O)ccc1-c1ccccc1 | -12.9%
47 | CCn1c(CC(=O)Nc2ccccc2F)nnc1SCC(=O)Nc1nnc(C)s1 | -22.2%
48 | CC(C)(OC(=O)c1ccc(F)cc1)c1cc2ccccc2c(=O)o1 | 3.1%
49 | COCCNC(=O)C(c1ccc(F)cc1)N(C(=O)CCC(=O)Nc1ccccn1)c1cccc(C)c1 (centres unmarked) | 16.2%
50 | Cc1ccc(N=Nc2c(N)n[nH]c2N)cc1 | 24.5%
51 | CCN(CC)CCN(C(=O)C1=COCCO1)c1nc2c(OC)ccc(OC)c2s1.Cl | -78.3%
52 | Cc1nn(Cc2cccc(C(=O)N3N=C(C(F)F)CC3(O)C(F)F)c2)c(C)c1[N+](=O)[O-] (centres unmarked) | -19.6%
53 | CCOC(=O)c1c(NC(=O)CSc2nnc(-c3cccnc3)n2Cc2ccco2)sc(C)c1C | -24.7%
54 | Cc1ccc(C(=O)CCC(=O)NCc2ccc(Cl)cc2)cc1 | -8.52%
55 | OCC1(Cc2ccccc2C(F)(F)F)CCN(Cc2cccc3cnccc23)CC1 | -11%
56 | O=C(CSc1nc2ccccc2c(=O)n1CCCN1CCOCC1)c1c[nH]c2ccccc12 | -54%
57 | Cc1ccc(C(=O)OCC(=O)Nc2ccc(F)c(Cl)c2)o1 | 17%
58 | CCN1CCCC1CNCc1ccc(OCc2ccc(Cl)nc2)c(OC)c1.Cl (centres unmarked) | -39.1%
59 | Cc1cc(C)c(C)c(S(=O)(=O)N[C@@H](C)C(=O)OCc2cc(=O)n3cc(Br)ccc3n2)c1C | -47%
